Measurements published in PubChem BioAssay AID504848 (National Center for Advancing Translational Sciences (NCATS), 2011).
Out of some 2,300 compounds screened, about 1,400 (61%) were called active. Not shown: some 29% with an inconclusive outcome. The call rests on the fitted dose curve; in most records, active means well fitted inhibition curve with a large enough effect; inconclusive means small, poorly fitted or top-dose-only effect, or effect the other way; inactive means no such curve, though single readings can be large or run the other way. So high a share suggests a set chosen from earlier hits. Some of the results follow.
Potency means the concentration at half of the fitted maximal effect.

Test: Confirmation screen for delayed death inhibitors of the malarial parasite plastid, 96 hour incubation; further: nearly all actives have a fitted effect of over 60% in size
Details: P. falciparum luciferase growth in erythrocytes; series mostly up to 28.7 µM
How it was run: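 Two-generation (96 h, 37 C) exposure of P. falciparum carrying an integrated firefly luciferase reporter in erythrocytes, 0.1% parasitemia and 2% hematocrit final, Albumax-supplemented RPMI. Luminescence decrease measures growth inhibition.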
With `Cc1cc(Sc2nnc(/N=C/N(C)C)s2)c2ccccc2n1` the Potency was 7.08 µM (active). With `CCCOc1ccccc1/C=C1\SC(N2CCCCC2)=NC1=O` the Potency was 0.891 µM (active). With `CCOc1ccc(C2C3=C(Nc4nc(N)[nH]c(=O)c42)c2ccccc2C3=O)cc1` (stereo not drawn) the Potency was 10 µM (active). In the case of `O=C(Cc1n[nH]c(=O)c2ccccc12)OCc1c(Cl)cccc1Cl`, the Potency is reported as “inactive”. In the case of `CCc1noc(C)c1C(=O)NC1CC(C)(C)Cc2c1cnn2-c1ccccc1` (stereo not drawn), the Potency is reported as 12.6 µM (active). With `O=C(Cn1c(=O)sc2ccccc21)Nc1nc2c(s1)CCCC2` the Potency was “inactive”. For `CC(C)(C)n1ncc2c(=O)n(Cc3ccccc3Br)cnc21`, the Potency was 12.6 µM (active). With `Cc1cccc(C)c1N1CCN(C(=O)c2ccc3c(c2)OCO3)CC1` the Potency was 12.6 µM (active). For `COC(=O)COc1ccc2c(=O)c(-c3ccccc3OC)coc2c1`, the Potency was “inactive”. With `O=C(CCN1C(=O)/C(=C/c2ccccc2Cl)SC1=S)N1CCOCC1` the Potency was 10 µM (active). For `COc1ccc(NC(=O)NC2CCCc3ccccc32)c(OC)c1` (stereo not drawn), the Potency was 6.31 µM (active). With `CC(Oc1cccc(Cl)c1)C(=O)Nc1cc(S(=O)(=O)N2CCOCC2)ccc1N1CCCCC1` (stereo not drawn) the Potency was 3.98 µM (active). With `CC(Oc1ccccc1F)C(=O)Nc1ccc2ccccc2c1` (stereo not drawn) the Potency was “inactive”. For `O=S(=O)(Nc1ccc(O)c(Sc2nc3ccccc3s2)c1)c1cccc2ccccc12`, the Potency was 12.6 µM (active). For `CC[C@H]1OC(=O)[C@H](C)[C@@H](O[C@H]2C[C@@](C)(OC)[C@@H](O)[C@H](C)O2)C(C)[C@@H](O[C@@H]2O[C@H](C)C[C@H](N(C)C)[C@@H]2O)[C@](C)(OC)C[C@@H](C)C(=O)[C@H](C)[C@@H](O)[C@]1(C)O` (stereo partly drawn), the Potency was 2.82 µM (active). In the case of `CCC1CCC(C(=O)NC(CCSC)C(=O)NCCN(CC(C)C)CC(C)C)CC1` (stereo not drawn), the Potency is reported as 7.08 µM (active). For `O=C(CN1CCOCC1)NNc1c2ccccc2nc2ccccc12`, the Potency was 12.6 µM (active). With `c1ccn2cc(C34CC5CC(CC(C5)C3)C4)nc2c1` the Potency was 12.6 µM (active). For `O=C(Nc1ccc(N2CCN(C(=O)c3ccccc3)CC2)cc1)c1ccc([N+](=O)[O-])o1`, the Potency was 3.16 µM (active). In the case of `CCOC(=O)C1CCN(c2cc3c(cc2NC(=O)c2ccccc2Cl)n(C)c(=O)n3C)CC1`, the Potency is reported as 7.94 µM (active). In the case of `O=C(NC1CC1)C1=C[C@@H](C2CCCCC2)C[C@@H](OCc2ccc(CO)cc2)O1`, the Potency is reported as 10 µM (active). In the case of `CCOCCCNC(=O)/C(C#N)=C/c1ccc(-c2ccc(S(=O)(=O)N3CCOCC3)cc2)o1`, the Potency is reported as 11.2 µM (active). In the case of `Cc1c(OCC(=O)NCC(O)c2ccccc2)ccc2c3c(c(=O)oc12)CCC3` (stereo not drawn), the Potency is reported as 10 µM (active). For `COc1ccc(C)cc1S(=O)(=O)N1CCN(S(=O)(=O)c2cc(C(=O)O)ccc2C)CC1`, the Potency was 8.91 µM (active). In the case of `Cc1ccc(NC2=CC(=O)CC(C)(C)C2)cc1Cl`, the Potency is reported as 12.6 µM (active). In the case of `Cc1nn(C)c(C)c1C(C)NC(=O)c1ccc(OC2CCN(Cc3ccccn3)CC2)cc1` (stereo not drawn), the Potency is reported as “inactive”. In the case of `Cc1ccc(S(=O)(=O)N2CCC(C(=O)Nc3ccc(S(=O)(=O)N4CCCC4)cc3)CC2)cc1C`, the Potency is reported as 7.08 µM (active). In the case of `N=c1c2c3c(sc2ncn1Cc1ccccc1)CCCC3`, the Potency is reported as “inactive”. For `OC(c1cc(-c2ccc(Cl)cc2)nc2ccccc12)C1CCCCN1` (stereo not drawn), the Potency was 0.251 µM (active). In the case of `Cc1ccc(S(=O)(=O)Nc2cc(=O)[nH]c(SCc3ccc(Cl)cc3)n2)cc1`, the Potency is reported as 11.2 µM (active). In the case of `CN(CCNC(=O)C1CCC(=O)N(Cc2cccc(F)c2)C1)CCc1ccccc1` (stereo not drawn), the Potency is reported as 7.08 µM (active). For `CSc1nnc(C)c(=O)[nH]1`, the Potency was “inactive”. For `N=C(N)c1ccc(/C=C/c2ccc(C(=N)N)cc2O)cc1`, the Potency was 0.251 µM (active). For `CCC(=O)N1c2ccccc2NC2=C(C(=O)CC(c3ccco3)C2)C1c1ccco1` (stereo not drawn), the Potency was 10 µM (active). In the case of `CCOC(=O)N1C/C(=C\c2ccccc2)C(=O)/C(=C/c2ccccc2)C1`, the Potency is reported as 4.47 µM (active). With `CC(C)C[C@H](NC(=O)c1nc[nH]c1C(=O)N(C)Cc1ccccc1)C(=O)OC(C)(C)C` the Potency was 10 µM (active). In the case of `Cc1c(CC(=O)N2C[C@H]3C[C@@H](C2)c2cccc(=O)n2C3)c(=O)oc2cc3occ(C(C)(C)C)c3cc12`, the Potency is reported as 12.6 µM (active). For `CCCCCNc1nc2sc3c(c2c(=O)n1-c1cccc(Cl)c1)CCN(C)C3`, the Potency was 2.24 µM (active). In the case of `CC[n+]1ccccc1/C=C/c1ccc(N(C)C)cc1`, the Potency is reported as 1.58 µM (active). In the case of `COC(=O)[C@@]1(Cc2ccc(F)cc2)[C@@H]2[C@@H](CC(=O)[C@H]2CC(=O)C(=O)N(C)C)CN1C(=O)c1ccccc1`, the Potency is reported as 10 µM (active). For `CCOC(=O)C1CCN(c2c(NCc3ccc(C(=O)NCCC(C)C)cc3)c(=O)c2=O)CC1`, the Potency was 1.12 µM (active). For `O=C(CCCl)Nc1nc2c(s1)CCc1ccccc1-2`, the Potency was 11.2 µM (active). For `COc1cccc(C(=O)NC2CC(C)(C)Cc3c2cnn3-c2cccc(F)c2)c1OC` (stereo not drawn), the Potency was 12.6 µM (active). In the case of `Cc1cc(=O)oc2ccc(OCC(=O)N3CCc4ccccc43)cc12`, the Potency is reported as 6.31 µM (active). For `Cc1ccc2c(c1)c1c3n2CCN(C(=O)CCl)C3CCC1` (stereo not drawn), the Potency was 14.1 µM (active). In the case of `CC(C)N(C(C)C)S(=O)(=O)c1ccc(N2CCc3ccccc3C2)nc1`, the Potency is reported as 12.6 µM (active). For `CCCC(=O)N1CCN(c2ccc(NC(=O)c3ccc([N+](=O)[O-])o3)cc2)CC1`, the Potency was 6.31 µM (active). For `Nc1ccc[n+](CC(=O)c2ccccc2)c1`, the Potency was 12.6 µM (active). For `OC(c1cc(C(F)(F)F)nc2c(C(F)(F)F)cccc12)C1CCCCN1` (stereo not drawn), the Potency was 0.0501 µM (active). For `COc1cc(CNc2cccc(C(=O)O)c2)cc(Br)c1OCC(=O)NC(C)(C)C`, the Potency was 12.6 µM (active). With `CC(CN1CCC(n2nccc2NC(=O)c2ccccc2Cl)CC1)c1ccccc1` (stereo not drawn) the Potency was 10 µM (active). For `COCCNC(=O)c1cccc(OC2CCN(Cc3ccc(C(C)C)cc3)CC2)c1`, the Potency was 11.2 µM (active). In the case of `CSCCn1c(C(C)(C)C)cc(C(=O)O)c1C`, the Potency is reported as “inactive”. With `Cc1ccc(S(=O)(=O)N(Cc2ccccc2)c2ccccc2C(=O)Nc2ccccc2C(=O)NCc2ccco2)cc1` the Potency was 2.24 µM (active). With `CCOC(=O)C(C(=O)OCC)C(Nc1cccc(Br)c1)c1ccccc1` (stereo not drawn) the Potency was 10 µM (active). With `COC(=O)COc1ccc(S(=O)(=O)NCCC2=CCCCC2)cc1Cl` the Potency was “inactive”. For `CCOc1ccc(N(C)C(=O)CCc2nnc3ccc(N4CCCCC4)nn23)cc1`, the Potency was 7.94 µM (active). For `O=C(Cn1c(=O)oc2ccc(Cl)cc21)NC1CCCCC1`, the Potency was 10 µM (active). With `Cn1c(CCn2ccccc2=O)nc2cc(NC(=O)COc3ccccc3)ccc21` the Potency was 10 µM (active). In the case of `COc1ccccc1/C=C/C(=O)c1ccccc1`, the Potency is reported as 14.1 µM (active). In the case of `CCCN1CCc2c(sc3nc(SCC)n(-c4ccc(OC)cc4)c(=O)c23)C1`, the Potency is reported as 0.316 µM (active). For `CCOC(=O)C[n+]1c(C)ccc2c1CCC2`, the Potency was 12.6 µM (active). For `CCCSc1sc(C(=O)OC)c(-c2cccs2)c1C#N`, the Potency was “inactive”. In the case of `Cc1ccc(C(=O)C(C(=O)/C=C/c2ccccc2)=C2SCCCS2)cc1`, the Potency is reported as 7.94 µM (active). For `CCCC1O[C@@H]2CC3C4CCC5=CC(=O)C=C[C@]5(C)C4C(OC(C)=O)C[C@]3(C)[C@]2(C(=O)COC(C)=O)O1` (stereo partly drawn), the Potency was 1.41 µM (active). In the case of `COc1cc2c(cc1OC)CN(C(=O)c1cccc(S(=O)(=O)N3CCc4ccccc43)c1)CC2`, the Potency is reported as 11.2 µM (active). For `O=C(COc1ccc(Cl)cc1)Nc1cc(S(=O)(=O)N2CCCCC2)ccc1N1CCCCC1`, the Potency was 5.01 µM (active). With `CC[C@@H](C)C(NC(=O)OC(C)(C)C)c1cn([C@@H](CCCCNC(=O)OC(C)(C)C)C(=O)N2CCN(C(=O)OC(C)(C)C)CC2)nn1` (stereo partly drawn) the Potency was 1.26 µM (active). In the case of `C[N+]1(CCCCSc2ccc(O)cc2)CCCCC1`, the Potency is reported as 4.47 µM (active). With `Nc1ccccc1C#CC(=O)c1ccccc1` the Potency was 14.1 µM (active). With `C[C@@H]1c2cccc(O)c2C(O)=C2C(=O)[C@@]3(O)C(O)=C(C(N)=O)C(=O)[C@@H](N(C)C)[C@@H]3[C@@H](O)[C@@H]21` the Potency was 2.51 µM (active). For `O=S1(=O)C=C(Sc2nc3cc(Cl)ccc3o2)c2ccccc21`, the Potency was 4.47 µM (active). In the case of `COc1ccc(-c2c(C(C)=O)c(C)n(C)c2C)cc1`, the Potency is reported as 10 µM (active). With `CN(C)S(=O)(=O)c1cccc(NC(=O)CSc2cccc3cccnc23)c1` the Potency was 7.94 µM (active). In the case of `CC(C)[C@H](NC(=O)[C@@H]1Cc2c([nH]c3ccccc23)C2c3ccccc3C(=O)N21)C(=O)N1CCC[C@@H]1C(=O)O` (stereo partly drawn), the Potency is reported as 14.1 µM (active). In the case of `COCCCNC(=O)c1cc2cc3cc(OC)ccc3nc2o1`, the Potency is reported as 2.24 µM (active). In the case of `Cc1c(O)ccc(C(=O)CN2CCN(Cc3ccc4c(c3)OCO4)CC2)c1O`, the Potency is reported as 5.01 µM (active). For `COc1ccccc1N1CCN(CCC(=O)Nc2ccc(F)cc2)CC1`, the Potency was 12.6 µM (active). For `Fc1cccc(CNc2ncnc3ccc(-c4ccc5c(c4)OCO5)cc23)c1`, the Potency was 4.47 µM (active). In the case of `Clc1ccc(-c2c[n+](Cc3ccc(Cl)cc3Cl)c3n2CCCCC3)cc1`, the Potency is reported as 0.0794 µM (active). In the case of `CCC[C@H]1C[C@H](C(=O)N[C@@H]([C@H]2O[C@@H](SC)[C@@H](O)[C@@H](O)[C@@H]2O)[C@H](C)Cl)N(C)C1`, the Potency is reported as 0.199 µM (active). With `Cc1ccc(-n2ncc3c2CC(C)(C)CC3NC(=O)c2c(C)noc2C)cc1` (stereo not drawn) the Potency was 12.6 µM (active). In the case of `COC(=O)c1ccc(Sc2nnnn2-c2ccccc2)c([N+](=O)[O-])c1`, the Potency is reported as 12.6 µM (active).
